RTF Ca sens inh – cardiac RTF calcium desensitization; P19429+P45379; IANBD-labeled cardiac RTF, Ca2+ fluorescence; inhibition, % at 7.15 µM; actives 0.12% (n = 340,000); AID 493244;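 active = inhibition above the mean inhibition of all tested compounds plus 3 SD, cut at about 17% in these data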;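 note: assay run at fixed EC70 calcium of 1.6 mM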
GLD-1 RNA inh – GLD-1-TGE RNA interaction inhibition (C. elegans). actives 0.44% (n = 320,000). Q17339. inhibition, % at 5.96 µM. AID 2280. purified GLD-1 + fluorescein TGE RNA, fluorescence polarization;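 active = percent inhibition above a per-plate cutoff, the plate mean of test compounds plus 3 SD, cut at about 30% in these data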
Bcl-xL primary – inhibitors of human Bcl-xL | actives 0.7% (n = 320,000) | Q07817 | inhibition, % at 10.9 µM | GST-Bcl-xL / FITC-Bim BH3 peptide fluorescence polarization;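 active = inhibition above the mean of all tested compounds plus 3 SD, cutoff set per campaign, cut at about 30% in these data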;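 note: inhibitors lower millipolarization by displacing the labeled peptide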
cardiac RTF act – cardiac RTF calcium sensitization; P19429+P45379; IANBD-labeled TnC RTF fluorescence at EC20 calcium; 0% EC20 calcium, 100% full calcium; activation, % at 7.2 µM; actives 0.24% (n = 340,000);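 active = activation above the mean over all tested compounds plus 3 SD, cut at about 30% in these data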;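 note: rise in fluorescence read as greater calcium sensitivity of cardiac thin filaments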
eLon inh – inhibits E. coli Lon protease; purified E. coli Lon protease, fluorescence polarization; actives 0.42% (n = 360,000); P0A9M0; inhibition, % at 7.94 µM; AID 602123; in the data active = inhibition above about 13%, passing the limit was not always enough
Target sequence (P0A9M0 whole entry, looked up): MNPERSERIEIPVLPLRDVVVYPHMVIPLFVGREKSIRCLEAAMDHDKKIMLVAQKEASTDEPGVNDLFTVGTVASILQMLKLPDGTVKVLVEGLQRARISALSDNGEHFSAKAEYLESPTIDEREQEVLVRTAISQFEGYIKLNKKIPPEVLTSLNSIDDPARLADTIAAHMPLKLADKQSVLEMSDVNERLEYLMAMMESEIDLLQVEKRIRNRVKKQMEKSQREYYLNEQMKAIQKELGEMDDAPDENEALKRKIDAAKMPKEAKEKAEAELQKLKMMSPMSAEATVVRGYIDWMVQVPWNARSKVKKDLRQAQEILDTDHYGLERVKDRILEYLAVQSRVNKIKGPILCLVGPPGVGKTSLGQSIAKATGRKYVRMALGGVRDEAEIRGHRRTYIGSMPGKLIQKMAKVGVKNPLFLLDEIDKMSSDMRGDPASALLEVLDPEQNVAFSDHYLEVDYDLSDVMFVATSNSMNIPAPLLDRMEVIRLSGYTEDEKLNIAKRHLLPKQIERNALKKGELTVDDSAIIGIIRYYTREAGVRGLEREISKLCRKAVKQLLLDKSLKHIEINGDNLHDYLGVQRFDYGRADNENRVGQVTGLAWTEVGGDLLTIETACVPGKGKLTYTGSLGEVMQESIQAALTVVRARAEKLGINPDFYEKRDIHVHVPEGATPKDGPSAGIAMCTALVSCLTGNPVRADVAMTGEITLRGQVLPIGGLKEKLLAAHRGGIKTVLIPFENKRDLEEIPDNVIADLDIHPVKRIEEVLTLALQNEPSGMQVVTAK
E coli Lon conf – confirmation of E. coli Lon protease inhibitors | AID 602230 | inhibition, % at 7.94 µM | actives 31% (n = 1,400) | shares compounds with eLon inh | purified E. coli Lon, fluorescence polarization; in the data active = inhibition above about 16%
Numbers stand for hits; . = inactive; / = no result given; + = active, no number. Compounds with a hit are over-represented: about 1.2% of the library has one in this group of screens.

SMILES	RTF Ca sens inh	GLD-1 RNA inh	Bcl-xL primary	cardiac RTF act	eLon inh	E coli Lon conf
Cc1cccnc1C(NC(=O)C1CCN(Cc2ccc(Cl)cc2)CC1)c1ccccc1 (stereo not given)	/	/	/	/	.	/
COc1nc(C)cc(C)c1S(=O)(=O)c1ccc(Cl)cc1	.	.	.	.	.	/
Cc1ccc(C)n1-c1ccc2c(c1)COC2=O	/	.	.	/	/	/
CCOC(=O)C1=C(C)C2C3C(=O)N(c4ccccc4C)C(=O)C3C1(C)C1C(=O)N(c3ccccc3C)C(=O)C21 (stereo not given)	.	.	.	.	.	/
c1ccc(-c2noc(C34CC5CC(CC(C5)C3)C4)n2)cc1	.	.	.	.	.	/
O=C(c1ccccc1Cl)N(Cc1ccc(Cl)c(Cl)c1)N1C(=O)CCCC1=O	.	.	.	.	18	.
C[C@@]12C(=O)N(Cc3ccc(Cl)cc3)CC(=O)N1[C@H]1c3ccccc3OC[C@@H]1[C@@H]2c1ccccc1	.	.	.	.	.	/
Cc1onc(-c2c(Cl)cccc2Cl)c1C(=O)N=C(N)N1CCCC1	.	.	.	.	33	.
CCOC(=O)c1c(C)[nH]c(C(=O)OCC(=O)N2CCc3ccccc32)c1C	.	.	.	.	.	/
Cn1c(NCCc2ccccc2)cc(=O)n(C)c1=O	.	.	.	.	.	/
COCCN1CN(S(=O)(=O)c2cccc(Cl)c2)c2nc3ccccc3nc21	.	.	.	.	.	/
c1ccc(-n2cnc3cc(NCc4ccccn4)ccc32)cc1	.	.	.	.	.	/
Cn1c(=O)c(NCCO)c2c3c(cccc31)C(=O)c1ccccc1-2	.	81	114	+	+	+
COC(=O)C1=C(C)NC(=O)/C1=C\c1cccs1	.	.	.	.	.	/
Cc1ccc(/C=C/C(=O)Nc2cccc3cccnc23)o1	.	67.9	78.0	.	69.6	30.4
Cc1cccc(N2C(=O)c3cccc4c(N)ccc(c34)C2=O)c1	.	+	+	+	+	+
Cc1ccccc1OCCNc1cc(N2CCCCC2)ccc1[N+](=O)[O-]	.	.	.	.	15	.
Cc1ccc(/C=C2\SC(=S)N(NS(=O)(=O)c3ccc(C)cc3)C2=O)cc1	.	.	.	.	.	/
CCOc1c2ccccc2nn1CCO	.	.	.	.	29	.
COc1ccc([C@@H]2[C@@H]3C(=O)N(C(C)(C)C)C(=O)[C@@H]3[C@]3(Cc4ccccc4)C(=O)N(c4cccc(F)c4)C(=O)N23)cc1	.	.	.	.	.	/
COc1ccc(N2CC(C(=O)NCCC3=CCCCC3)CC2=O)c(OC)c1 (stereo not given)	.	.	.	.	.	/
CCCCS(=O)(=O)Nc1ccc(N2CCOCC2)c(S(=O)(=O)N2CCOCC2)c1	.	.	.	.	19	.
O=C(Oc1ccc2c(c1)O/C(=C\c1ccncc1)C2=O)c1cccs1	/	84	78	/	54	24
CCOc1cccc(C2C(C(=O)c3ccc(C)o3)=C(O)C(=O)N2Cc2ccncc2)c1 (stereo not given)	.	.	.	.	.	/
O=C(N/N=C/c1cc2c3c(c1O)CCCN3CCC2)c1ccccc1O	.	/	/	.	67.2	103.5
SMILES	RTF Ca sens inh	GLD-1 RNA inh	Bcl-xL primary	cardiac RTF act	eLon inh	E coli Lon conf
CC(C)C[C@@H](CN1CCC[C@H]1CN1C(=O)C(=O)NC[C@@H]1Cc1ccccc1)N1C[C@H](Cc2ccc(O)cc2)N(CC2CCCCCC2)C(=O)C1=O	/	/	/	/	11	.
COc1cccc(CN2CC(C(=O)N(C)Cc3nc4ccc(F)cc4[nH]3)CCC2=O)c1 (stereo not given)	.	.	.	.	69	.
CCCCC1OC2(C)OC(=N)C1(C#N)C(C#N)(C#N)C2c1ccccc1 (stereo not given)	.	.	.	.	29	.
COc1cccc(F)c1C(=O)NC(=O)Nc1ccc2nc(C)oc2c1	.	91	119	45	110	.
CCOc1ccc(N=Cc2ccc([N+](=O)[O-])cc2)c(O)c1	/	/	/	/	43	.
CC(C)c1nnc(N2C(=O)C(O)=C(C(=O)c3cccs3)C2c2ccccc2)s1 (stereo not given)	.	/	/	.	34.0	80.3
CC(=O)Nc1ccc(Nc2c3c4c(cccc4n(C)c2=O)C(=O)c2ccccc2-3)cc1	.	169	+	178	148	178
COC(=O)C1=C(C)OC(N)=C(C#N)C1c1ccco1 (stereo not given)	.	.	.	.	.	/
CC(=O)N1CCC(N(CCN2CCOCC2)C(=O)Nc2ccc(Cl)c(Cl)c2)CC1	.	.	.	.	.	/
Cc1cccc(C)c1C(=NCCCN(C)C)c1ccccc1	.	.	.	.	.	/
CC(C)CCN1C(=O)c2cccc3c(N)ccc(c23)C1=O	.	185.3	172.8	658.5	+	142.8
O=C(Nc1ccn(CCCNCc2cccc3ccccc23)c(=O)n1)OCc1ccccc1	/	/	/	/	13	.
COc1c(C)cc(S(=O)(=O)N2CCOCC2)c(C)c1C	.	.	.	.	.	/
Cc1nc2nc(-c3ccc(Cl)cc3)cn2nc1C	.	.	.	.	.	/
Brc1cccc(C2Nc3cccc4cccc(c34)N2)c1	.	.	.	.	.	/
CNc1c(NS(=O)(=O)c2ccc(F)c(Cl)c2)c(=O)oc2ccccc12	.	.	.	.	.	/
CC(=O)Nc1ccc2nc3c(=O)n(C)c(=O)n(C)c3nc2c1	.	65	132	.	68	64
O=C(CSc1nccc(=O)[nH]1)N1CCCc2ccccc21	.	.	.	.	.	/
CC1(C)CC(=O)C(Sc2ccccc2C(=O)O)=C(O)C1	.	.	.	.	.	/
NC(=S)Nc1cccc2cc3ccccc3cc12	.	.	57	.	42	113
CC1(C)CC(=O)C(C=Nc2ccc(C(=O)c3ccccc3)cc2N=CC2=C(O)CC(C)(C)CC2=O)=C(O)C1	.	104	67	44	13	.
Cc1cccc(N=C2NC(=O)/C(=C/C=C/c3ccco3)S2)c1	.	.	.	.	.	/
CC(=O)n1nc(-c2ccc(C)cc2)nc1NCc1ccco1	.	/	/	.	.	/
CC(=O)c1c(Nc2cccc(F)c2)oc(C)cc1=O	.	.	.	.	.	/
Cc1ccc(S(=O)(=O)N2CCN(C(=O)CCn3nc(C)c(C)c3C)CC2)cc1	.	.	.	.	.	/
SMILES	RTF Ca sens inh	GLD-1 RNA inh	Bcl-xL primary	cardiac RTF act	eLon inh	E coli Lon conf
O=C(O)CN1C(=O)c2ccc(C(=O)c3ccccc3)cc2C1=O	.	.	.	.	27	.
CCn1c2ccccc2c2cc(/C=N/NC(=O)c3cccc(C)c3)ccc21	.	.	.	.	.	/
CCOC(=O)C(=O)N(CC)C1CCS(=O)(=O)C1 (stereo not given)	.	.	.	.	17	.
CC(C)CN(C(=O)CSc1nnc(C2CC2)n1-c1ccccc1)C1CCS(=O)(=O)C1 (stereo not given)	.	.	.	.	55.9	54.9
CCC(CO)Oc1cc(NCc2cccnc2)c2ncn(C(C)C)c2c1 (stereo not given)	.	.	/	.	27	.
CCCCN1C(=O)c2cccc3cc(O)cc(c23)C1=O	.	.	.	.	32.5	.
